Experimental data published in PubChem BioAssay AID463173 (ICCB-Longwood Screening Facility, Harvard Medical School, 2010).
Out of some 52,000 compounds screened, about 4,300 (8.3%) were called active. The list comes from a sample in which actives are over-represented; it also holds similar structures and randomly drawn compounds. A number with no mark means an inactive call. Rule as the data show it: active = survival mostly below about 52% (no sharp cut-off); inactive = mostly above about 56%.

tested on: DeltatarO mutant; experiment: growth inhibition of S. aureus wild type versus tarO mutant, primary screen, teichoic acid synthesis inhibitors, RN4220, OD600 (AID 463173); details: OD600, 18 h, active compounds read low, screened at 18.75 µg/mL (by protocol)

| Structure (SMILES) | survival |
| --- | --- |
| COCCc1nn2c(=O)cc(COC(=O)COc3ccccc3C)nc2s1 | 73% |
| CCOc1ccccc1NC(=O)c1c2c(nc3ccccc13)C(=O)N(C1CCCCC1)C2 | 55% |
| Cc1cc(C)nc(Nc2nc3ccccc3c(=O)[nH]2)n1 | 74% (active) |
| Cc1ccc(-n2nc(C)c3nc(CCC(=O)Nc4ccc(F)cc4)c(=O)n(C)c32)cc1 | 73% |
| COc1ccc(-c2noc(N3CCC(C(=O)N4CCN(c5ccccc5OC)CC4)CC3)n2)cc1 | 61% |
| O=S(=O)(c1ccccc1)c1nc(-c2ccc(F)cc2)oc1NCc1ccccc1 | 67% |
| CCc1ccccc1Nc1sc(C(=O)c2ccccc2)c(N)c1S(=O)(=O)c1ccccc1 | 119% |
| Cc1c(Cl)cccc1NS(=O)(=O)c1ccc2[nH]cc(C(=O)NC3CCCC3)c(=O)c2c1 | 7% (active) |
| O=C(c1cccs1)N(Cc1nc2sc3c(c2c(=O)[nH]1)CCCC3)C1CCCC1 | 45% (active) |
| CCOc1ccc(C2C(C(=O)Nc3ccccc3)=C(C)Nc3nc(SCc4cc(C)ccc4C)nn32)cc1 (centres undefined) | 123% |
| Cc1cccc2c1-c1sc(C(=O)NCc3ccccc3Cl)cc1CO2 | 55% |
| CCc1ccc(NC(=O)Cn2c(=O)n(CCC(=O)NCc3ccc4c(c3)OCO4)c(=O)c3ccccc32)cc1 | 91% |
| CCN(CC)CCNC(=O)Cn1ncc2c([nH]c3ccccc32)c1=O | 89% |
| Cc1ccc(-n2c(=O)c3c(c4cc(C)ccc4n3C)n(CC(=O)NCc3ccccc3Cl)c2=O)cc1 | 74% |
| CCOCCc1nn2c(=O)cc(COC(=O)c3ccccc3NC(=O)CC(C)C)nc2s1 | 89% |
| COc1ccc(-c2nnc3n2N(C(C)=O)C(c2ccc(Cl)c(Cl)c2)=C(C(C)=O)S3)cc1 | 20% (active) |
| COc1ccc(Cn2c(C(=O)O)c(CNCCc3cc(OC)ccc3OC)c3ccc(C)cc32)cc1 | 85% |
| CCC1CCCCN1C(=O)CSc1n[nH]c(-c2ccccc2Cl)n1 (centres undefined) | 102% |
| CC(C)CCNC(=O)c1ccc(Cn2c(=O)c3cccn3c3cccnc32)cc1 | 64% |
| C=CCN(C(=O)c1ccc2c(c1)nnn2C)c1ccccc1 | 97% |
| COC(=O)c1ccc(CSc2nc3c([nH]c4ccccc43)c(=O)n2-c2ccc(Cl)cc2)o1 | 112% |
| CC(=O)c1cccc(Nc2ccc3cc(S(=O)(=O)N4CCCC4)ccc3n2)c1 | 101% |
| COc1ccc(S(=O)(=O)c2cn(CC(=O)Nc3cc(C)ccc3C)c3ccccc3c2=O)cc1 | 86% |
| CCc1ccc(NC(=O)[C@H](Cc2ccccc2)N2Cc3ccccc3C2=O)cc1 | 88% |
| COc1cc(OC)c(NC(=O)c2sc3nc4n(c(=O)c3c2C)CCCC4)cc1Cl | 64% |

| Structure (SMILES) | survival |
| --- | --- |
| Cc1cccc(C(=O)Nc2nnc(S(=O)(=O)N3CCCc4ccccc43)s2)c1 | 17% (active) |
| COc1ccc(S(=O)(=O)Nc2cccc(-c3ccc(N4CCCC4)nn3)c2)cc1F | 85% |
| COc1cc(OC)c(NC(=O)N2CCC(CN3CCCC3)CC2)cc1Cl | 84% |
| Cc1n[nH]c(=S)n1CC1CCCO1 (centres undefined) | 77% |
| Cc1cccc2c1-c1sc(C(=O)NCCc3ccc(Cl)cc3)cc1CO2 | 86% |
| O=C(Cc1ccc(Cl)cc1)Nc1ccc2nn(-c3ccccc3)nc2c1 | 81% |
| CC(=O)N1CCCc2cc(S(=O)(=O)N3CCCC(C(=O)Nc4cccc(F)c4)C3)ccc21 (centres undefined) | 87% |
| CCCS(=O)(=O)N1CC(=O)N(c2ccc(C)cc2C)C(C)(C(=O)NC2CCCCCC2)C1 (centres undefined) | 67% |
| CCn1ccc2cc(S(=O)(=O)N3CCC(C(=O)NCc4ccc(OC)cc4)CC3)ccc21 | 20% (active) |
| Cc1oc(-c2cccc(Cl)c2)nc1CS(=O)(=O)CC(=O)NCc1ccccc1Cl | 49% |
| CCc1ccc(CSc2nc(-c3ccccc3OC)nc3c2Cc2c(CO)cnc(C)c2O3)cc1 | 90% |
| CCOC(=O)Cn1c(=O)n(CC2CCCO2)c2nc(-c3ccc(C)cc3)nc(C(N)=O)c21 (centres undefined) | 67% |
| CCc1ccc(OCC(=O)N(Cc2ccc(C(C)C)cc2)C2CCS(=O)(=O)C2)cc1 (centres undefined) | 23% (active) |
| CCCCC(=O)Nc1cc(-c2cn3cccnc3n2)ccc1C | 102% |
| Cc1ccc(N2C(=O)c3[nH]nc(-c4ccc(Cl)cc4)c3C2c2ccc(F)cc2)cc1 (centres undefined) | 44% (active) |
| Cc1nnc(NC(=O)CSCc2cc(=O)c3ccc(C)c(C)c3[nH]2)s1 | 73% |
| O=C(NCc1ccccc1Cl)NCc1noc2ccccc12 | 45% |
| COc1ccccc1-c1ncnn1-c1sc2c(c1C#N)CCCCC2 | -2% (active) |
| Cc1cc(C)c(S(=O)(=O)NCC(c2ccco2)N2CCOCC2)c(C)c1 (centres undefined) | 89% |
| CC(=O)c1cccc(NC(=O)CCc2c(C)nc3c(-c4ccc(F)cc4)c(C)nn3c2C)c1 | 76% |
| CCOC(=O)c1c(C)[nH]c(CCC(=O)NCc2cc(Br)ccc2OC)c1C | 115% |
| O=C(Cn1ncc2c3ccccc3n(Cc3cccc(Cl)c3)c2c1=O)Nc1ccc(F)cc1F | 103% |
| CC(C)(C)Nc1nc(OCC#N)nc(N2CCOCC2)n1 | 113% |
| Cc1cccc(C)c1OCC(=O)Nc1nonc1-c1ccc(Br)cc1 | 41% (active) |
| Cc1sc(N)nc1-c1cccs1 | 96% |

| Structure (SMILES) | survival |
| --- | --- |
| COc1ccc(-c2noc(-c3cccnc3NCc3ccco3)n2)cc1 | 98% |
| CCC1CCCCN1C(=O)Cn1c(=O)n(-c2ccccc2C(F)(F)F)c(=O)c2c(C)c(C(=O)N(C)C)sc21 (centres undefined) | 80% |
| O=c1oc2ccc3ccccc3c2cc1-c1nnc(Nc2cccc(C(F)(F)F)c2)s1 | 81% |
| COc1ccc2c(c1)Cc1sc(NC(=O)c3ccc(Cl)cc3)nc1-2 | 80% |
| CCOc1ccc(C(=O)Nc2nnc(S(=O)(=O)N(CC)c3ccccc3C)s2)cc1 | 44% (active) |
| CCN(CC)S(=O)(=O)c1ccc(C(=O)NCCSc2c(-c3ccc(F)cc3)[nH]c3ccccc23)cc1 | 69% |
| CCOC(=O)Nc1ccc2c(c1)OCO2 | 79% |
| O=C(Cc1csc2nc(-c3ccccc3)cn12)NCc1ccc(F)cc1 | 90% |
| COC(=O)c1c(NC(=O)CCCOc2ccc(C)cc2)sc2c1C(C(=O)OC)CC2 (centres undefined) | 44% |
| Cc1ccccc1Cn1nnc2sc3c(c2c1=O)CCCC3 | -1% (active) |
| CCOC(=O)c1sc2ccccc2c1S(=O)(=O)NCc1ccc(F)cc1 | 94% |
| CN(C(=O)c1c[nH]c2ccc(S(=O)(=O)Nc3cccc(C(F)(F)F)c3)cc2c1=O)C1CCCCC1 | 72% |
| O=C(NC(=O)c1cccc(F)c1)Nc1ccc(-c2cc(C(F)(F)F)nn2-c2ccccc2)cc1 | 157% |
| CC(=O)Nc1ccc(NC2OC(=O)c3ccccc32)cc1 (centres undefined) | 50% |
| O=C(CSc1c2c(nc3ccc(Cl)cc13)CCCC2)NCc1ccccc1Cl | 119% |
| COc1cc(C(CC(=O)NCc2ccccc2)N2Cc3ccccc3C2=O)cc(OC)c1OC (centres undefined) | 135% |
| Cc1ccc(-c2nc3cc(C(C)C)ccc3o2)cc1NC(=O)c1cc([N+](=O)[O-])ccc1N1CCOCC1 | 62% |
| CCOCCc1nn2c(=O)cc(COC(=O)COc3ccccc3Cl)nc2s1 | 88% |
| COc1ccccc1CNC(=O)CSc1ncc(S(=O)(=O)c2ccc(C)c(Cl)c2)c(=O)[nH]1 | 124% |
| CCOC(=O)C1=C(CS(=O)(=O)c2cccc(C(F)(F)F)c2)NC(=O)NC1c1cccc(OC)c1 (centres undefined) | 48% |
| Cc1cccn2c(Nc3ccccc3)c(-c3ccc(N4CCOCC4)cc3)nc12 | 113% |
| O=C(CSc1nc2c([nH]c3ccccc32)c(=O)n1-c1cccc(C(F)(F)F)c1)N1CCc2ccccc21 | 78% |
| COC(=O)c1cc2sccc2n1Cc1nc(-c2cccc(Br)c2)oc1C | 70% |
| Cc1ccc(Nc2nc3nonc3n3cnnc23)cc1Cl | 70% |
| CCOc1ccc(-n2c(=O)c3c(C)c(C)sc3n(Cc3ccc(C(C)(C)C)cc3)c2=O)cc1 | 52% (active) |

| Structure (SMILES) | survival |
| --- | --- |
| O=C(Nc1ccccc1C(=O)OCc1cc(=O)n2c3c(sc2n1)CCCC3)c1ccc(F)cc1 | 106% |
| CCc1nn2c(=O)cc(COC(=O)Cc3ccccc3)nc2s1 | 72% |
| CCS(=O)(=O)N1CCc2cc(C(=O)Nc3ccc(C)c(Cl)c3)ccc21 | 98% |
| CCc1ccc(C2c3c(-c4ccccc4O)n[nH]c3C(=O)N2Cc2ccncc2)cc1 (centres undefined) | 22% (active) |
| CCOC(=O)C1=C(CS(=O)(=O)c2ccc(Br)cc2)NC(=O)NC1c1ccccc1 (centres undefined) | 80% |
| CN1CCN(c2oc(-c3ccc(COc4ccc(Cl)cc4)o3)nc2C#N)CC1 | 45% (active) |
| CCOC(=O)CNC(=O)N1[C@H](c2cccs2)[C@@H](C)C(=O)[C@@H](C)[C@@H]1c1cccs1 | 55% (active) |
| CCCCOc1ccc(C(=O)Nc2cccc(-c3nc4ccccc4o3)c2C)cc1 | 76% |
| COc1ccc(NC(=O)c2cnc(Nc3ccc(C)c(Cl)c3)c3ccccc23)c(OC)c1 | 63% |
| Cc1ccc2oc(=O)c3cnn(CC(=O)N4CCN(c5ccccc5)CC4)c3c2c1 | 123% |
| CCOC(=O)Cc1cc(=O)[nH]c(/N=C(\N)Nc2ccc3ccccc3c2)n1 | 98% |
| N#Cc1c(/N=C/N2CCCCC2)sc2c1CCCC2 | 80% |
| CCN(Cc1ccccc1)C(=O)CCc1c(C)nc2c(c(C)nn2-c2ccc(C)c(C)c2)c1C | 95% |
| Cn1c(=O)c2c([nH]c(=O)n2Cc2ccc(Cl)cc2Cl)n(C)c1=O | 42% (active) |
| CCN(c1ccccc1)S(=O)(=O)c1nnc(NC(=O)c2ccccc2)s1 | 38% (active) |
| Cc1cc(C)n(-c2nc3ccccc3nc2Nc2ccc(C(C)C)cc2)n1 | 8% (active) |
| CCOC(=O)c1ccc(N2C(=O)c3n[nH]c(-c4cccs4)c3C2c2cccc(OC)c2)cc1 (centres undefined) | 97% |
| O=C(c1ccccc1Br)N(Cc1ccco1)Cc1ccco1 | 45% (active) |
| CCC(=O)c1cc2c(cc1NC(=O)c1ccccc1F)OCCO2 | 68% |
| CC(C)c1ccc(-c2noc(C3CCCN(C(=O)c4ccccc4)C3)n2)cc1 (centres undefined) | 86% |
| Cc1nc2nc(SCC(=O)NCc3ccccc3Cl)nn2c(C)c1Cc1ccccc1 | 64% |
| COc1ccc(OCC(=O)Nc2cccc(-c3nc4ccccc4s3)c2C)cc1 | 106% |
| CCN(CC)CCn1c2c(c(SCC(=O)Nc3cccc(C(F)(F)F)c3)nc1=O)CCC2 | 74% |
| COc1cc(/C=C/c2nc(C#N)c(NC3CCCCC3)o2)cc(OC)c1OC | 32% (active) |
